Screening results (PubChem)
Sampled rows, rich in hits. Any-hit rate of the full collection: about 9.2%.
USP7 inh: blocks human USP7 ubiquitin-rhodamine cleavage; inhibition, % at 20 µM; 47,000 tested, 0.3% active; Q93009; AID 1645854; purified USP7, Ub-rhodamine cleavage fluorescence
USP10 block: human USP10 deubiquitinase inhibition | purified USP10, Ub-rhodamine fluorescence, 60 min | Q14694 | 47,000 tested, 1.1% active | inhibition, % at 20 µM
Target sequence (Q14694 whole entry, looked up): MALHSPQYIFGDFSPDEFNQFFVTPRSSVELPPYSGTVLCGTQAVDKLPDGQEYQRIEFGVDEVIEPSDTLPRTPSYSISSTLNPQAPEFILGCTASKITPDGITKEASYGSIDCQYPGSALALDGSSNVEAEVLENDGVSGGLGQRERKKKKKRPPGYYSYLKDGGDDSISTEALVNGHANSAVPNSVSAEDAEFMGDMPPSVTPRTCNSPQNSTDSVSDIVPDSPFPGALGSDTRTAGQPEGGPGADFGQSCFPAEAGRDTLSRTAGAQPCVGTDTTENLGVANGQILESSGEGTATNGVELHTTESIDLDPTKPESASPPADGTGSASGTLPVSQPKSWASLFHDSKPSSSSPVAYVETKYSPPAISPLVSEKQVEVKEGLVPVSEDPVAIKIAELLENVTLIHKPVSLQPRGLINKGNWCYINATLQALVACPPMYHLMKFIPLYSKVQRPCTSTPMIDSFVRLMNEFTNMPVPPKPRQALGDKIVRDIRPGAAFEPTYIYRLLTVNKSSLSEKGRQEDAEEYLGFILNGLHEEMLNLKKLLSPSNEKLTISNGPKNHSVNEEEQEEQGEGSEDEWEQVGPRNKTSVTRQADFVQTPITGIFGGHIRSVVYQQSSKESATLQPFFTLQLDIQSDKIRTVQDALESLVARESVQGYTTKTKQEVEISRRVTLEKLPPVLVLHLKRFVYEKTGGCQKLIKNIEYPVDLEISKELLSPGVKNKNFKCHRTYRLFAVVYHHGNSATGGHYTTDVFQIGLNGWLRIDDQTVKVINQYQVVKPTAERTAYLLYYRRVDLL
UCHL1 inh: human UCHL1 deubiquitinase inhibition; inhibition, % at 20 µM; 47,000 tested, 0.2% active; purified UCHL1, Ub-rhodamine cleavage fluorescence; P09936
USP17 block: inhibitors of human USP17 deubiquitinase. purified USP17, Ub-rhodamine cleavage fluorescence, 3 h. A8MUK1. inhibition, % at 50 µM. 47,000 tested, 6.5% active. AID 1645855
USP8 inh: human USP8 deubiquitinase inhibition | P40818 | purified USP8, Ub-rhodamine cleavage fluorescence, 30 min | inhibition, % at 20 µM | 47,000 tested, 4.2% active | AID 1645853
OTUD3 block: blocks human OTUD3 ubiquitin-rhodamine cleavage. Q5T2D3. purified OTUD3, Ub-rhodamine fluorescence, 2 h. inhibition, % at 25 µM. 47,000 tested, 0.7% active. AID 1645858
Starred values were filed as active, the others as inactive; nt = no result shown. Rule as the data show it: active = inhibition above about 30%; inactive = the rest.

SMILES | USP7 inh | USP10 block | UCHL1 inh | USP17 block | USP8 inh | OTUD3 block
COC(=O)C1=CC(OC)=C(Cl)C(=O)C12OC(=O)c1c(O)cc(C)cc1O2 (configuration not stated) | -92 | 2 | 33* | -49 | -4 | -12
Cc1[nH]c(C)c(S(=O)(=O)Nc2cccc(C#N)c2)c1C(=O)N1CCCC1 | -62 | -1 | -4 | -10 | -4 | -9
O=C(CNc1nc(Nc2ccccc2F)nc(Nc2ccccc2F)n1)Nc1ccccc1 | 8 | 29 | 2 | 7 | 6 | 26
Cc1ccccc1NC(=O)Cn1cccc(-c2nc(-c3ccccc3)no2)c1=O | 4 | 0 | -5 | -11 | 28 | -27
COc1ccc(CCn2cnc3c([nH]c4ccccc43)c2=O)cc1 | 10 | 3 | 5 | 34* | 26 | 11
N#Cc1cnn2c1ncc1c(/C=C/Nc3ccc(C(F)(F)F)cc3)nccc12 | -66 | -14 | -61 | -83 | -101 | -101
COc1ccc(-c2nc3sc4c(c3c(=O)[nH]2)CCCCCC4)c(OC)c1 | 1 | -1 | 2 | 31* | 6 | 6
NC(=O)c1cc(NC(=O)c2ccc3ccccc3c2)cc(C(N)=O)c1 | 6 | 3 | 3 | 66* | 1 | 7
CN1CC[C@@H]2[C@H]1C(=O)NC[C@H](CCC(=O)N1CCN(c3ccccn3)CC1)N2C | -22 | -2 | 12 | -70 | 72* | 2
COc1ccc(CCNc2ncnc3c2oc2nc4c(cc23)COC(C)(C)C4)cc1OC | 0 | -5 | -1 | -37 | -8 | -33
COc1ccc(C(=O)c2c[nH]cc2-c2ccc(C)cc2)cc1OC | -4 | 5 | -2 | 31* | -3 | 1
O=C(Cn1cnc2cc([N+](=O)[O-])ccc2c1=O)Nc1ccc2c(c1)OCCO2 | 3 | -8 | 1 | -3 | -201 | -13
CC1CCN(C(=O)Cn2cc(S(=O)(=O)Cc3ccc(F)cc3)c3ccccc32)CC1 | -48 | -1 | 2 | -18 | -1 | -13
O=c1c2cc([N+](=O)[O-])ccc2nc(CN2CCN(c3ccccn3)CC2)n1-c1ccccc1F | -17 | 4 | 4 | 22 | -44 | 30*
COc1ccccc1CNC(=O)Cc1cc(-c2ccc(Cl)cc2)on1 | -1 | -7 | -8 | 14 | 0 | -14
COc1ccc(-c2nc(SCC(=O)Nc3ccc(Cl)cc3F)n[nH]2)cc1 | -6 | 6 | -1 | 59* | -32 | -4
O=C(Cn1ncc2c(N3CCCCC3)ncnc21)NCc1ccc2c(c1)OCO2 | 2 | 0 | 0 | 55* | 2 | 17
N#Cc1c(-c2ccccc2)cc(N2CCN(C3CCCCC3)CC2)n2c1nc1ccccc12 | -10 | -5 | -18 | -26 | -52 | -21
COc1ccccc1NC(=O)C1=C(C)Nc2nc3ccccc3n2C1c1ccncc1 (configuration not stated) | 4 | 1 | 1 | -1 | 3 | 0
O=C(c1cnn2cccnc12)N1CCCn2cc(-c3ccccc3)nc21 | -1 | -1 | 0 | 8 | 5 | 0
Cc1cc(CN2C(=O)NC(Cc3ccccc3)(c3ccccc3)C2=O)no1 (configuration not stated) | 3 | 1 | 6 | 1 | 16 | 5
CCOC(=O)c1cccc(NC(=O)Cc2nc(-c3ccc(OC)cc3)no2)c1 | 4 | 2 | -2 | -9 | 9 | 0
COC[C@H]1CCCN1C(=O)CC[C@H]1CNC(=O)[C@@H]2[C@@H](CCN2Cc2csnn2)N1C | -5 | 3 | 6 | -51 | 31* | 10
Cn1cncc1CN1CCC2(CC1)CN(c1ncccn1)c1ccccc12 | -1 | -3 | 2 | -8 | -42 | 1
O=C(NC1CCCCCC1)C(Cc1ccccc1)NS(=O)(=O)c1ccc2c(c1)OCCO2 (configuration not stated) | 0 | 2 | -3 | 49* | 0 | 0
SMILES | USP7 inh | USP10 block | UCHL1 inh | USP17 block | USP8 inh | OTUD3 block
O=C(NCCc1cccnc1)c1nc2c(o1)CN(C(=O)c1cccnc1)C2 | 0 | 0 | 0 | 0 | 9 | 0
CCCn1c(=O)n(CC(=O)c2ccccc2F)c2c(C(N)=O)nc(-c3ccco3)nc21 | 7 | -3 | 2 | 62* | 59* | 9
O=C(Nc1cccc(F)c1)C1CCCN(S(=O)(=O)N2CCCCCC2)C1 (configuration not stated) | 3 | 7 | 2 | 53* | 21 | 18
Fc1cccc(-n2cc(-c3noc(-c4ccc[nH]4)n3)nn2)c1 | -1 | 1 | 2 | 43* | 35* | 21
Cc1cccc(C(=O)OCC(=O)Nc2ccc(N3CCOCC3)cc2)c1O | nt | -4 | 0 | 32* | 1 | 8
Cc1ccccc1Nc1nc(-c2cnc(N3CCOCC3)nc2C)cc(=O)[nH]1 | 1 | 2 | 1 | 8 | 5 | 8
CC12CN3CC(c4ccccc4)(CN(C1)C3c1ccc(F)cc1)C2=O (configuration not stated) | 3 | 0 | 3 | 24 | 2 | 5
CC(C)NS(=O)(=O)c1ccc(C(=O)Nc2ccc(-c3nc4ccccc4o3)cc2)cc1 | -16 | -4 | -15 | 10 | -13 | -14
O=C(c1cccc([N+](=O)[O-])c1)[C@H]1[C@]2(C(=O)Nc3ccccc32)[C@@H]2CCCN2[C@@]12C(=O)Nc1ccccc12 | 6 | 14 | 5 | 6 | 6 | 18
Cc1cccc(Nc2nnc(Cc3ccccc3)c(=O)[nH]2)c1 | 16 | 16 | 2 | 5 | 59* | 7
COc1ccc(CNC(=O)c2c(O)c3cccnc3n(-c3ccccc3)c2=O)cc1 | 3 | 3 | 2 | 22 | 84* | 10
COc1ccc(CNCc2c(C(=O)O)n(Cc3ccccc3C)c3cc(C)ccc23)cc1 | 0 | 5 | -3 | 7 | -7 | -4
CCCCn1c(=O)c(CCC(=O)OCC(=O)NC23CC4CC(CC(C4)C2)C3)nc2ccccc21 | -7 | -4 | -11 | -40 | -25 | -8
O=C(COc1ccc(Cl)cc1)NCc1nnc(SCC(=O)Nc2nc3ccccc3s2)o1 | 0 | -5 | -9 | 33* | -22 | -20
Cc1ncc(CO)c2c1Oc1nc(-c3cccc(Cl)c3)nc(SCC(=O)N3CCCCC3)c1C2 | 39* | 37* | 15 | 82* | 50* | 22
COc1cc(CC(=O)Nc2ccccc2N2CCOCC2)cc(OC)c1OC | 2 | 2 | 2 | 6 | 5 | -3
COc1ccc(CSc2nc3ccccc3[nH]2)cc1OC | 0 | 1 | 0 | -2 | -48 | -1
Cc1ccc(NC(=O)CNC(=O)c2cc3ccccc3o2)cc1F | 5 | 2 | 0 | -5 | 29 | 8
O=C(Cn1c(=O)[nH]c2c(-c3ccccc3F)c[nH]c2c1=O)NC1CCCCC1 | 13 | 17 | -2 | 12 | 34* | 0
O=C(C[C@@H]1CCN2C[C@@H]1CCCOc1ccccc1CN(C(=O)c1cccnc1)CC2=O)N1CCOCC1 | -1 | -1 | 1 | 78* | 19 | 7
O=c1[nH]c2ccccc2cc1CN(c1ccccc1)S(=O)(=O)c1ccc(Cl)cc1 | 1 | 1 | 1 | 48* | 4 | 0
O=C1CC(c2ccccc2F)c2c(nc(-c3ccccc3)[nH]c2=O)N1 (configuration not stated) | 7 | 1 | 5 | 6 | -5 | 0
Cc1ccccc1NC(=O)C1CCCN(c2nnc3ccccn23)C1 (configuration not stated) | 2 | 0 | 1 | -2 | -5 | 5
